Laboratory results published in PubChem BioAssay AID501 (PCMD, 2006).
Hit rate of the full screen: of about 62,000 compounds, about 35 (0.06%) were called active. This excerpt belongs to a sample that is enriched for actives. Values without a mark were called inactive. Rule as the data show it: active = inhibition above about 32% (passing the limit was not always enough); inconclusive = no clear call, values can overlap the other calls.

What follows are compounds tested against Cathepsin S (Homo sapiens) (UniProt P25774) (assay: blockers of CTSS protease activity – biochemical, compound mixtures (AID 501;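 also: 0% = enzyme without compound and 100% = blank without enzyme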)). Conditions: recombinant cathepsin S, AMC dipeptide fluorescence, pooled mixtures; active compounds read high;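 tested at 5 µM per compound within 10-compound mixtures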.
Sequence of Cathepsin S (Homo sapiens) (P25774 115-331 limits assumed): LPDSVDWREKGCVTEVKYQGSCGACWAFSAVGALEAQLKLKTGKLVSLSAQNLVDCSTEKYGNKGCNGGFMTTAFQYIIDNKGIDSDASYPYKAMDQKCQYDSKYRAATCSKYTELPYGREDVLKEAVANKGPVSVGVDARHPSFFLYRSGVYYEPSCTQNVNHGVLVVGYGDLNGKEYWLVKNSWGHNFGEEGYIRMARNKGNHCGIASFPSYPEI

Compared with COc1ccc(-n2ncc3c(N4CCc5ccccc54)ncnc32)cc1, CCOc1ccc(NC(=O)CSc2nc3c(c(=O)n2-c2ccccc2OC)SCC3)cc1 is lower in inhibition: -6.55% for the first, -11.1% for the second.

Going from COc1ccccc1C(=O)N1CCN=C1SCc1cccnc1 to COCCn1c(=O)[nH]c2cc(C(=O)NCc3cccnc3)ccc2c1=O, the inhibition rises from 3.41% to 4.14%.

First: CCn1cc(C(=O)N2CCN(Cc3ccc4c(c3)OCO4)CC2)c2cc(OC)c(OC)cc2c1=O
Second: Cc1cccc(N2CCN(C(=O)c3cc4c(=O)[nH]c5ccccc5c4n3C)CC2)c1C
The inhibition of the first is lower: 0.555% for the first, 16.8% for the second.

First: Cc1ccc(S(=O)(=O)NCc2cn3ccsc3n2)c(C)c1
Second: CCn1ncc(Br)c1C(=O)Nc1cc(C)ccc1F
The inhibition of the first is lower: -2.17% for the first, 6.74% for the second.

Going from CC1(C)CC(=O)C(C=NCc2cccnc2)=C(O)C1 to CCCNS(=O)(=O)c1ccc(CCC(=O)NCc2cccnc2)cc1, the inhibition rises from -6.24% to -3.48%.

Compared with COc1ccc(C(=O)Cn2nnc(-c3ccc(N4CCOCC4)cc3)n2)cc1OC, COc1cccc(N(CC(=O)NC2CCCC2)C(=O)Cn2nnc(-c3ccc(C)cc3)n2)c1 is lower in inhibition: 8.22% for the first, -32.1% for the second.

First: Cc1c(-c2nn(C)c(=O)c3ccccc23)oc2ccc(F)cc2c1=O
Second: Cn1c(C(=O)NCCc2ccsc2)cc2c(=O)n(C)c3ccccc3c21
The inhibition of the first is higher: 21.9% for the first, -2.9% for the second.

Compared with CCn1c(SCC(=O)Nc2cc(C)ccc2C)nnc1-c1cnccn1, CCc1nnc(NC(=O)CSc2nnc(-c3ccncc3)n2Cc2ccccc2)s1 is higher in inhibition: -6.74% for the first, 15.4% for the second.

Going from O=C(Cn1nnc(-c2ccccc2)n1)NCc1ccccc1 to O=C(COc1ncnc2ccccc12)NC(=O)NCc1ccccc1, the inhibition falls from 3.11% to -8.35%.

Compared with NC(=O)Cn1c(=O)oc2ccccc21, Cn1c(=O)c(C(=O)Nc2ncccn2)c(O)c2ccccc21 is lower in inhibition: 0.705% for the first, -4.57% for the second.

Compared with Cc1nnc(C)n1/N=C/c1ccc(C(C)C)cc1, CC(C)c1ccc(NS(=O)(=O)c2cn(C)c(=O)n(C)c2=O)cc1 is lower in inhibition: 5.16% for the first, -0.575% for the second.

First: Cc1cc(N2CCCC2=O)cc(C)c1S(N)(=O)=O
Second: Cc1nn(C)c(C)c1S(=O)(=O)N1CCc2ccccc21
The inhibition of the first is higher: 14% for the first, -5.94% for the second.

Going from CC(C)OCCCNC(=O)CNC(=O)c1cccs1 to NC(=O)c1ccsc1NC(=O)c1ccco1, the inhibition falls from 15.3% to 7.91%.

Going from Cn1cnc2c1c(=O)n(Cc1c(Cl)cccc1Cl)c(=O)n2C to COCCn1c(CN(Cc2ccccc2)Cc2ccccc2)nc2c1c(=O)n(C)c(=O)n2C, the inhibition rises from -2.21% to 9.43%.

First: CCOC(=O)CNC(=O)CSc1nnc(COc2ccc(Cl)cc2)n1CC
Second: CCOC(=O)CSc1nnc(CNc2nc(-c3ccccc3)cs2)n1C
The inhibition of the first is higher: 17% for the first, -5.74% for the second.

Compared with Cc1cccc(N2CCN(C(=O)C3CCN(S(=O)(=O)c4cnc[nH]4)CC3)CC2)c1C, Cc1cccc(N2CCN(C(c3ccccc3)c3nnnn3CC3CCCO3)CC2)c1C (centres undefined) is higher in inhibition: -2.09% for the first, 6.28% for the second.

Compared with CCOC(=O)c1c(NC(=O)c2ccc(Br)o2)sc2c1CCCC2, CC(CNC(=O)c1ccc(Br)o1)NC(=O)c1ccc(Br)o1 (centres undefined) is higher in inhibition: -2.96% for the first, 6.17% for the second.

First: CC1CC(c2ccccc2)n2nc(NC(=O)c3cccs3)nc2N1 (centres undefined)
Second: CC1=C(C(=O)OCc2ccccc2)C(c2ccco2)n2ncnc2N1 (centres undefined)
The inhibition of the first is higher: 7.8% for the first, 6.81% for the second.

Compared with CC(=O)Nc1cc2ccc(OC(C)=O)cc2oc1=O, CCOc1ccc(NC(=O)Nc2ccc(N(C)C(C)=O)cc2)cc1 is higher in inhibition: -31.5% for the first, -16.6% for the second.

Going from C=CCNC(=O)C1CC=CCC1C(=O)O (centres undefined) to O=C(O)C1CC=CCC1C(=O)NCCc1ccccc1 (centres undefined), the inhibition falls from -2.51% to -14.2%.

Going from O=C(NC(c1ccccc1)c1ccccc1)N1CCN(CCO)CC1 to O=C(CCCn1c(=O)[nH]c2cc(Cl)ccc2c1=O)NCCN1CCN(c2ccccc2)CC1, the inhibition rises from 10.9% to 13.6%.

Going from Cc1cc(C(F)(F)F)nn1-c1nc(-c2ccco2)cc(C(F)(F)F)n1 to O=C1c2ccccc2C(=O)N1c1ccccc1S(=O)C(F)(F)F (centres undefined), the inhibition rises from 7.66% to 16.1%.

Compared with CCN(C(=O)CSc1ncn[nH]1)c1cccc2ccccc12, CCCc1nc(-c2ccccc2O)n(-c2ccccc2)n1 is lower in inhibition: 2.39% for the first, -4.97% for the second.

Going from Cc1noc(NS(=O)(=O)c2ccc(N3CC(O)=C(c4ccccc4)C3=N)cc2)c1C to Cc1ccc(-c2noc(CSc3nnc(-c4ccccc4)n3C)n2)cc1, the inhibition rises from -12.9% to -4.08%.

Going from Cc1ccc(-c2nc(CS(=O)CC(=O)N3CCN(c4ncccn4)CC3)c(C)o2)cc1 (centres undefined) to Cc1ccc(NC(=O)CS(=O)CC(=O)N(c2ccccc2)C(C)C(=O)NC2CCCC2)cc1 (centres undefined), the inhibition falls from 7.31% to -27.8%.

Going from CC(C)n1c(C(O)c2ccccc2)nc2ccccc21 (centres undefined) to Cc1ccccc1N1CC(c2nc3ccccc3[nH]2)CC1=O (centres undefined), the inhibition rises from -7.12% to -1.51%.

Compared with Cc1ccc(-c2nnc(SC(C)C#N)n2N)cc1 (centres undefined), Cc1cnc(NC(=O)CSc2nnc(-c3ccccc3)n2Cc2ccccc2)s1 is higher in inhibition: -1.33% for the first, 11.8% for the second.

Compared with CC(=O)NCCc1ccc(S(=O)(=O)N(C)C2CCS(=O)(=O)C2)cc1 (centres undefined), COC(=O)CN(c1nc(C)c(Cl)c(OC)n1)S(=O)(=O)c1ccc(C)cc1 is lower in inhibition: 30% for the first, 3.91% for the second.

First: CCc1ccccc1NC(=O)CSc1nnc([C@@H](NC(=O)OC(C)(C)C)C(C)C)o1
Second: CCOc1ccccc1Nc1nnc(SCC(=O)Nc2cc(C)on2)s1
The inhibition of the first is higher: 9.29% for the first, 8.96% for the second.

First: CCOC(=O)c1sc(N(Cc2ccccc2)C(=O)CN2C(=O)CN(C)C2=O)nc1C
Second: CCOC(=O)C(C)Oc1cccc2c(=O)n(CC(=O)N3CCc4ccccc43)ccc12 (centres undefined)
The inhibition of the first is higher: -1.84% for the first, -6.21% for the second.

First: O=C(C1CCN(CC2CCCCC2)CC1)N1CCCC1
Second: CCOC(=O)C1CCN(C(=O)C2CCN(S(=O)(=O)CC)CC2)CC1
The inhibition of the first is lower: -3% for the first, 6.47% for the second.

First: FC(F)Oc1ccccc1C1CC(c2ccc(Br)s2)Nc2ncnn21 (centres undefined)
Second: O=C(NCc1ccccn1)Nc1ccc(F)cc1
The inhibition of the first is lower: 1.68% for the first, 17.6% for the second.

Compared with CCC(C)n1[nH]c(=O)c2c(C)cc(C)nc21 (centres undefined), C=C(C)Cn1c(N2CCCC2)nc2c1c(=O)[nH]c(=O)n2C is lower in inhibition: 12.4% for the first, -0.005% for the second.

First: Cc1nc(NC(=O)CCC(=O)O)sc1C(=O)N(C)C
Second: COC(=O)[C@H](CCSC)NC(=O)Nc1ccc(OC)cc1
The inhibition of the first is lower: -4.56% for the first, -1.09% for the second.

Compared with O=C(Cn1cc2c(n1)CCCCC2)NCCN1CCOCC1, CCOc1ccc(C2C(C(=O)O)c3ccccc3C(=O)N2CCN2CCOCC2)cc1 (centres undefined) is higher in inhibition: 7.2% for the first, 39.9% for the second.

First: COc1ccccc1NC(=O)CSc1nnc(Cn2nnc(-c3ccccc3)n2)n1-c1ccccc1
Second: COC(=O)c1[nH]c2ccccc2c1NC(=O)CN1CCCc2ccccc21
The inhibition of the first is lower: -0.79% for the first, 15.9% for the second.

Going from COc1cc(Cl)cc(C2NC(=O)NC(C)=C2C(=O)NCc2ccccc2)c1O (centres undefined) to CC(NC(=O)CN1CCN(Cc2ccc(Cl)cc2)C1=O)c1ccc2c(c1)OCCO2 (centres undefined), the inhibition rises from 7.15% to 55.3%.

Going from CSc1sc(C)cc1C1C(C#N)=C(N)N(c2cccnc2)C2=C1C(=O)CCC2 (centres undefined) to COc1ccc(N(C(=O)c2cccnc2)S(=O)(=O)c2ccc3c(c2)n(C)c(=O)n3C)cc1, the inhibition falls from 1.56% to -5.68%.

Compared with COCCCn1c(CCC(=O)O)ccc1-c1ccc(F)cc1, CCN(CCCCOC(=O)c1ccc(OC)c(OC)c1)C(C)Cc1ccc(OC)cc1 (centres undefined) is higher in inhibition: -19.4% for the first, 14.3% for the second.

Going from CCOc1ccc(CC(=O)Nc2ccc(S(=O)(=O)Nc3cc(C)on3)cc2)cc1OCC to O=C(CN(c1ccc2c(c1)OCCO2)S(=O)(=O)c1ccccc1)Nc1ccc2c(c1)OCO2, the inhibition rises from -4.34% to 8.94%.

Going from CC(=O)Nc1ccc(-c2cn3cccnc3n2)cc1 to Cc1ccccc1NC(=O)CNc1ccccc1N1CCCCC1, the inhibition falls from -4.08% to -4.53%.

First: COc1ccc(N(CC(=O)NC2CCCCCCC2)S(=O)(=O)c2c(C)nn(C)c2C)cc1
Second: Cn1c(=O)[nH]c(=O)c2c1nc(N1CCCCCC1)n2CC(=O)c1ccccc1
The inhibition of the first is lower: -2.48% for the first, 12.8% for the second.

First: COC(CCN(C)C)(c1ccccc1)c1ccccc1
Second: Cc1cccc(N2CCN(Cc3c(C)n(C)n(-c4ccccc4)c3=O)CC2)c1C
The inhibition of the first is lower: -4.38% for the first, -2.31% for the second.

Going from O=C(O)C1CCCN(S(=O)(=O)c2cccc3cccnc23)C1 (centres undefined) to O=C(NCCCN1CCN(Cc2ccccc2)CC1)C1CCN(S(=O)(=O)N2CCCC2)CC1, the inhibition rises from -4.15% to 17.9%.

First: O=C(O)CSCNC(=O)CC12CC3CC(CC(C3)C1)C2
Second: Cn1c(=O)cc(SCC(=O)N2CCCC2)c2cc(Cl)ccc21
The inhibition of the first is lower: 1.12% for the first, 1.36% for the second.

Cn1c(C(=O)NCCN2CCc3ccccc3C2)cc2c(=O)[nH]c3ccccc3c21 was tested, and the inhibition was 45.6% (active).
In the case of COC(=O)c1[nH]c2cccc(C)c2c1NC(=O)CN1CCCc2ccccc21, the inhibition is reported as 51.2% (active).
In the case of Cc1nnc(SCCCn2c(N3CCCCC3)nc3c2c(=O)[nH]c(=O)n3C)s1, the inhibition is reported as 37.6% (active).
For CC(C)C[C@H](NC(=O)[C@@H]1O[C@H]1C(=O)O)C(=O)NCCCCN=C(N)N, the inhibition was 117% (active).
